Pf growth 48h = P. falciparum growth inhibition at 48 hours (one generation); P. falciparum luciferase growth in erythrocytes, 48 h; Potency, µM (top dose mostly 28.7 µM), for the others: at the highest dose activity change, negative = inhibition, most hits filed as inhibitors; 310,000 tested, 5.9% active; AID 504832
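Luciferase-expressing parasites in RBCs, 2% Hct / 0.1% parasitemia final; RPMI 1640 + 0.5% Albumax; 37 C, 5% CO2, one generation; luminescence read-out, lower signal = inhibition.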
HCV inh = HCV inhibition; Huh7.5.1 HCVcc-Cre infection, luciferase reporter, 44 h; Potency, µM (highest dose often 41.8 µM), for inactives: at the top dose activity change, negative = inhibition, hits mostly inhibitors; 340,000 tested, 3.4% active; AID 651820
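Infectious HCV cell culture screen: compound-treated cells (1,000/well, pre-plated 4 h) are infected with HCVcc-Cre at roughly 0.5 moi and grown 44 h. Infection is quantified by luciferase signal after 15 min substrate incubation at room temperature.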
Pf growth 96h = P. falciparum growth inhibition at 96 hour, primary screen for plastid delayed-death inhibitors; P. falciparum luciferase reporter growth, 96 h; AID 504834; Potency, µM (doses to about 28.7 µM), without a hit: at the top dose activity change, negative = inhibition, hits mostly inhibitors; 320,000 tested, 6.9% active
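Delayed-death screen, second-generation endpoint: infected erythrocytes, 2% hematocrit, 0.05% parasitemia final; 96 hours at 37 C, 5% CO2; luciferase detection reagent; luminescence decrease equals reduced growth.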
AMA1 RON2 block = disrupts binding of P. falciparum AMA1 to RON2. AlphaScreen AMA1-biotinylated RON2 peptide binding. Potency, µM (series often up to 58.2 µM), for inactives: at the highest dose activity change, negative = inhibition, most hits filed as inhibitors. 360,000 tested, 0.2% active. AID 720542;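 note: 0% = vehicle wells and -100% = peptide control; nearly all actives have a fitted effect of over 45% in size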
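AMA1 (3D7) with his tag at 25 nM final met compounds first, then biotinylated RON2 peptide at 25 nM; detection used donor plus acceptor beads, 10 µg/mL apiece, read by AlphaScreen after 30 min at room temperature.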
The depositor's hits bear a star; i = inactive; ? = inconclusive; · = not tested or not shown; [ ] = another dose, or the depositor's remark. In the library only some 11% were active in any assay of this set; here they are far more common. Calls come from the whole dose curve; as a rule, active = well fitted curve in the direction sought with a large enough effect; inconclusive = small, poorly fitted or top-dose-only effect, or another doubt; inactive = no such curve, though single readings can be large; an effect the other way counts as inactive or inconclusive. Unless noted, % is set by controls: 0 for no effect and ±100 for the full control effect; potency is the fitted concentration of half-maximal effect.

SMILES	Pf growth 48h	HCV inh	Pf growth 96h	AMA1 RON2 block
O=C(Cn1nc(C(F)(F)F)c2c1CCC2)Nc1ccccc1C(F)(F)F	-24%	1%	i	-13%
COc1ccc(OC2C(=O)N(Cc3ccc(F)cc3)C2c2cc(OC)c(OC)c(OC)c2)cc1 (stereo not drawn)	3.7µM*	15%	25%	-7%
CCOC(=O)c1[nH]c2ccc(OC)cc2c1NC(=O)NC(C)C	?	0%	14%	6%
CC(C)(C)c1ccc(O)c(N)c1	?	·	13µM*	·
CCNC(=O)CC1C(=O)N(c2ccc(F)cc2)C(=S)N1CCc1ccncc1 (stereo not drawn)	13µM*	4%	?	32µM*
O=C1NC2=C(C(=O)CCC2)C(c2ccccc2Cl)N1 (stereo not drawn)	-20%[0.00184 µM]	11%	2.9µM*	0%
CCOCCc1c(O)nc(SCCOc2ccc(C)c(C)c2)[nH]c1=O	19%	-8%	-4%	10%
CCN(CC)c1ccc(Nc2nc(N3CCOCC3)c3ccccc3n2)cc1	0%	4.5µM*	·	24µM*
CCc1ccc(NC(=O)CC2C(=O)N(c3ccc(C)cc3)C(=O)N2CCc2ccncc2)cc1 (stereo not drawn)	15µM*	-2%	-4%	2%
N/C(=N\OC(=O)COc1ccccc1)c1ccc(Cl)cc1	66%	6%	13µM*	36%
COCCCNC(=O)c1c(NC(=O)c2ccco2)n(Cc2ccccc2)c2nc3ccccc3nc12	?	-18%	·	12%
Cc1nnc(SCC(=O)Nc2cc(C(C)(C)C)nn2-c2ccccc2)s1	-6%	8%	0%	-12%
CN1CCN(CCNC(=O)c2ccc(CS(=O)c3ccc(Br)cc3)o2)CC1 (stereo not drawn)	·	·	·	1%
CCOC(=O)N/N=C\c1ccc(OC/C=C/c2ccccc2)cc1	?	3%	?	1%
COc1ccc(-n2cnnc2SCC(=O)NC2CCCc3ccccc32)cc1 (stereo not drawn)	19%	-20%	-22%	-22%
Nc1ncc2c(n1)-c1ccccc1CC2	3.7µM*	3%	39%	-2%
O=C(Nc1nc2n(n1)C(c1ccccc1)C=C(c1ccccc1)N2)c1ccco1 (stereo not drawn)	8.3µM*	-4%	?	96%
CN(C)C(=O)Oc1ccc(Br)cc1C(=O)Nc1ccc(F)c(Cl)c1	1.2µM*	?	?	-8%
Cc1ccc(NC(=O)Cc2ccc3c(c2)OCCO3)cc1S(=O)(=O)N1CCCCC1	171%	-27%	5.2µM*	-4%
Cc1ccc(-c2c[n+](Cc3ccc(Cl)c(Cl)c3)c3n2CCC3)cc1	1.7µM*	-14%	0.19µM*	-5%
COc1ccc(Cn2cc3c(-c4ccc(F)cc4)nnc-3c3cc(OC)c(OC)cc32)cc1	0.15µM*	?	0.15µM*	-20%
Nc1c(C(=O)OCC2CCCO2)c2nc3ccccc3nc2n1C1CCCC1 (stereo not drawn)	10µM*	?	8%[5.75 µM]	-6%
Cc1cc(CNC(=O)c2ccc3nc(Cc4ccccc4F)oc3c2)nn1C	14%	0%	2.1µM*	6%
CC1(c2ccccc2)CC(C)(C)N(C(N)=O)c2ccccc21 (stereo not drawn)	-17%	?	?	-15%
C[C@H](NC(=O)c1nc[nH]c1C(=O)N[C@@H](CCCCNC(=O)OC(C)(C)C)C(=O)OC(C)(C)C)c1ccccc1	10µM*	?	?	125%
SMILES	Pf growth 48h	HCV inh	Pf growth 96h	AMA1 RON2 block
O=S(=O)(c1ccc(NC(=S)N/N=C/c2ccc(O)c(O)c2)cc1)N1CCOCC1	15µM*	1%	13µM*	33%
Cc1ccc(-n2c(-c3ccc(Cl)cc3)c[n+]3c2CCC3)cc1	0.26µM*	?	0.1µM*	-4%
CC1CCN(c2ncnc3c2cnn3-c2ccccc2)CC1	·	-4%	141%	23%
Cc1cc(S(=O)(=O)NCCC2=CCCCC2)ccc1Br	2%	11%	50%	11%
COC(=O)C1=C(c2cccc(OCc3ccccc3)c2)C[C@@H]2CC[C@H]1N2C(=O)NCc1ccc(OC)c(OC)c1	?	?	?	-3%
CCN(CC)CCNC(=O)c1ccccn1	-17%	5%	-25%	15%
N#Cc1cccc(C(=O)OCC(=O)c2ccc3c(c2)NC(=O)CO3)c1	-8%	-19%	38%	8%
COCCn1c(SCC(=O)Nc2ncc(C)s2)nc2sc3c(c2c1=O)CCC3	?	2.2µM*	-18%	·
O=C(c1ccccc1)N1CCN(c2ncnc3c2cnn3-c2ccccc2)CC1	?	10µM*	-26%	0%
CCC(C)c1ccc(NC(=S)NN2CCOCC2)cc1 (stereo not drawn)	79%	19%	?	-11%
COc1ccc(F)cc1S(=O)(=O)NCc1cc(=O)n(C)c(=O)n1C	24%	1%	-22%	13%
CNC(=O)C[C@H]1C(=O)N(Cc2ccccc2)C[C@@H]1Cc1ccccc1	·	·	·	8%
O=C(NCc1cccnc1)c1nn2cccnc2c1Cl	?	13%	-10%	-7%
NC(=O)CC(NC(=O)c1ccc(Br)cc1)c1ccc(NC2CCCCCCC2)c([N+](=O)[O-])c1 (stereo not drawn)	-16%	6%	-19%	-6%
O=S1(=O)C=C(Sc2nc3ccccc3s2)c2ccccc21	8.3µM*	5µM*	·	21%
CCC(=O)O[C@@H](OP(=O)(CCCCc1ccccc1)CC(=O)N1C[C@H](C2CCCCC2)C[C@H]1C(=O)O)C(C)C (stereo partly drawn)	-10%	·	5.4µM*	·
CN(C)c1nc(-c2ccccc2)nc(-c2ccc(Cl)cc2)c1C#N	17%	14%	·	2%
CSCCC(NC(=O)c1ccc(Cl)cc1Cl)C(=O)N1CCN(C(=O)c2ccccc2)CC1 (stereo not drawn)	·	-23%	·	-2%
C=CCNC(=S)Nc1ccccc1	1%	9%	38%	-5%
Cc1c(Cl)cccc1NC(=O)C1CC2CCC1C2 (stereo not drawn)	·	1%	·	-8%
COc1ccc(S(=O)(=O)N(C)C[C@H]2OCc3cn(nn3)CCCC(=O)N([C@@H](C)CO)C[C@@H]2C)cc1	·	·	·	20%
CC(C)c1ccc(O)c(N)c1	?	-9%	2.9µM*	42%
COCCCN(C(=S)Nc1cc(Cl)cc(Cl)c1)C(C)c1ccccn1 (stereo not drawn)	-9%	?	3%	64%
Nc1ccc(Br)c2c1C(=O)c1ccccc1C2=O	?	10µM*	52%	?
CCCNc1nc2c(c(=O)n(C)c(=O)n2C)n1CCCc1ccccc1	?	?	1.5µM*	17%
CCCN1CCN(CCNC(=O)Nc2cc(C)ccc2C)CC1	3%	4%	-24%	5%
COC(=O)c1ccc(CSc2ncnc3c2nnn3-c2ccc(F)cc2)o1	1µM*	?	20%	0%
COC(=O)C1=C(c2cccc(OCc3ccccc3)c2)C[C@@H]2CC[C@H]1N2C(=O)NCc1cccc(C(F)(F)F)c1	13µM*	?	?	-5%
Cc1ccc(S(=O)(=O)NC23CC4CC(CC(C4)C2)C3)cc1	15µM*	?	?	-9%
